± gives the standard deviation of the averaged measurements.
How the values were obtained:
Settings in all cases: concentration: 10 µM; 24 h
HCC1569 [1] = assay: cell number relative to DMSO (% of DMSO); higher = more cells (less growth inhibition / toxicity)
In short: (§1)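 H1.0 nuclear intensity or cell number is stated as percent of the plate control, based on the median of replicates, and HCC1569 values were smoothed for positional effects. These came from HCC1569 and TDF cells treated with compounds at 10 µM for 24 h at 37 °C in triplicate, then fixed in 3.7% formaldehyde and stained with a rabbit anti-H1.0 antibody, an AlexaFluor 647 secondary and DAPI.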

TDF [2] = assay: as above
In short: as §1

TDF [3] = assay: H1.0 immunofluorescence intensity relative to DMSO (% of DMSO); higher = stronger H1.0 induction, active = 120 or more
In short: as §1

HCC1569 [4] = assay: H1.0 immunofluorescence intensity relative to DMSO (% of DMSO); higher = stronger H1.0 induction, active = 140 or more
In short: as §1
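Throughout, for H1.0 immunofluorescence intensity relative to DMSO: TDF is a line of transformed human dermal fibroblasts of mesenchymal origin.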
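Throughout, for cell number relative to DMSO: TDF denotes transformed human dermal fibroblasts of mesenchymal origin.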

Structure (SMILES) | cell number (HCC1569 [1]) | cell number (TDF [2]) | H1.0 immunofluorescence intensity (TDF [3]) | H1.0 immunofluorescence intensity (HCC1569 [4])
CCC1(O)CC(OC2CC(N(C)C)C(OC3CC(O)C(OC4CCC(=O)C(C)O4)C(C)O3)C(C)O2)c2c(cc3c(c2O)C(=O)c2c(O)cccc2C3=O)C1C(=O)OC (configuration not stated) [Aclarubicin] | 83.2 | 55.5 | 129 (active) | 210 (active)
S=C([S-])OC1CC2CC1C1CCCC21.[K+] (configuration not stated) | 102 | 97.1 | 90.2 (inactive) | 98.2 (inactive)
O=C1CCC(N2C(=O)c3ccccc3C2=O)C(=O)N1 (configuration not stated) [Thalidomide] | 101 | 102 | 97.1 (inactive) | 96.7 (inactive)
Cl.O.O.c1ccc2c(c1)CN1CCCC1=N2 [Desoxypeganine] | 101 | 109 | 89.6 (inactive) | 86.8 (inactive)
COc1cc(C(=O)OC2CC3CCC2(C)C3(C)C)ccc1O (configuration not stated) [Tschimganine] | 101 | 103 | 99.6 (inactive) | 88.3 (inactive)
COC1=CC(C)C2CC3OC(=O)CC4C(C)=C(OC)C(=O)C(C2(C)C1=O)C34C (configuration not stated) [Quassin] | 101 | 89.6 | 96.8 (inactive) | 94.8 (inactive)
Cl.Clc1cccc(Cl)c1NC1=NCCN1 [Clonidine hydrochloride] | 99.2 | 103 | 94.1 (inactive) | 90 (inactive)
CC(=O)OC1(C(C)=O)CCC2C3C=C(Cl)C4=CC(=O)C5CC5C4(C)C3CCC21C (configuration not stated) [Cyproterone acetate] | 91.8 | 99.8 | 92.2 (inactive) | 98.5 (inactive)
COc1cccc(OC)c1OCCNCC1CSc2ccccc2O1.Cl (configuration not stated) [Benoxathian hydrochloride] | 91.4 | 108 | 91.8 (inactive) | 92 (inactive)
CC1C(=O)CCC2C1(C)CCC1C2(C)CCC2(C)C3CC(C)(C)CCC3(C)CCC12C (configuration not stated) [Friedelin] | 99.5 | 102 | 96.1 (inactive) | 87.8 (inactive)
CC(C)C(CO)Nc1nc(Nc2ccc(C(=O)O)c(Cl)c2)c2ncn(C(C)C)c2n1 (configuration not stated) [Purvalanol B] | 101 | 110 | 93.1 (inactive) | 98.7 (inactive)
CC(O)CCCC(O)C=CC1C(O)CC(O)C1CC=CCCCC(=O)O [19(R)-Hydroxy-prostaglandin F2a] | 104 | 101 | 93.3 (inactive) | 95.9 (inactive)
O=C(O)CO.[NH2-].[NH2-].[Pt+2] [Nedaplatin] | 94.6 | 92.6 | 96.9 (inactive) | 104 (inactive)
CCCCCC(O)C=CC1=C(CCCCCCC(=O)O)C(=O)CC1 (configuration not stated) [Prostaglandin B1] | 101 ± 2.6 | 108.4 ± 0.5 | 97.7 (inactive) | 101 (inactive)
CC(=O)OCC(CCn1cnc2cnc(N)nc21)COC(C)=O [Famciclovir] | 103 | 97.4 | 99.2 (inactive) | 111 (inactive)
N#CC(=C(N)Sc1ccc(N)cc1)c1ccccc1C(F)(F)F [MEK1/2 Inhibitor] | 100 | 111 | 86 (inactive) | 110 (inactive)
Br.Br.N=C(N)SCCc1cnc[nH]1 [Imetit dihydrobromide] | 103 | 103 | 94.8 (inactive) | 80.5 (inactive)
COC1=CC(=O)CC(C)C12Oc1c(Cl)c(OC)cc(OC)c1C2=O (single isomer, unassigned; (+)) [(+)-Griseofulvin] | 100 | 108 | 99.2 (inactive) | 95.6 (inactive)
C[N+](C)(C)CCO.[Cl-] [2-hydroxy-N,N,N-trimethylethanaminium chloride] | 101 | 107 | 94.9 (inactive) | 99.5 (inactive)
O.O=P(O)(O)C(O)(Cn1ccnc1)P(=O)(O)O | 99.2 | 94 | 94.5 (inactive) | 102 (inactive)
CS(=O)(=O)Nc1ccc(-c2coc3cc(OCc4cccc(C(=O)O)c4)ccc3c2=O)cc1 | 101 | 109 | 90.9 (inactive) | 107 (inactive)
CCCCCCCCCCCCCC=CC(O)C(CO)NCCCCCCCC (configuration not stated) [C8 Ceramine] | 105 | 97 | 95.1 (inactive) | 121 (inactive)
COc1cccc(C(=O)NCCN2CCN(c3ccc(Cl)cc3)CC2)c1 | 101 | 109 | 94.5 (inactive) | 92.3 (inactive)
